CCHF vOTU inh: CCHFV vOTU protease inhibition. Pep-AMC fluorescence. inhibition, % at 11.5 µM. actives 0.55% (n = 370,000). AID 651958; in the data active = inhibition above about 30%; note: 0% = vehicle wells with enzyme and 100% = no enzyme wells
ugtP null kill: compounds lethal to S. aureus RN4220 ugtP deletion mutant. OD600 growth, 16 h. growth inhibition, % (concentration not given with the values). actives 0.54% (n = 330,000); in the data active = growth inhibition above about 68%;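 note: plate controls were untreated wells for no effect and antibiotic for full effect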
PfHsp40 yeast: compounds rescuing yeast from Plasmodium falciparum HSP40 toxicity; actives 0.68% (n = 340,000); growth rescue, % at 12.5 µM; S. cerevisiae expressing PfHsp40, growth rescue, ATP luminescence; AID 504582; in the data active = growth rescue above about 28%, passing the limit was not always enough;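 note: yeast W303a lacking pdr1 and pdr3 grown in galactose medium; growth measured after three days at 30 °C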
Mtb hypoxia inh: Mtb hypoxia fluorescent reporter inhibition. fluorescence inhibition, % (test concentration not listed). M. tuberculosis hypoxia-regulated fluorescent reporter, fluorescence. actives 0.1% (n = 300,000). AID 1159583; in the data active = fluorescence inhibition mostly above about 23%, no sharp cut-off; inactive = mostly below about 17%
RN4220 kill: kills Staphylococcus aureus RN4220. actives 0.33% (n = 330,000). inhibition, % (no concentration beside the values). S. aureus RN4220 growth, OD600, 16 h; in the data active = inhibition above about 85%;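 note: plate controls were untreated cells for no effect and reference antibiotic for full effect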
BH1578 lux ind: induces V. cholerae light production without autoinducers. activation, % at 18.7 µM. AID 588436. actives 0.16% (n = 350,000). V. cholerae BH1578 lux reporter, luminescence, 6 h; in the data active = activation mostly above about 9.7%, no sharp cut-off
* = called active by the depositor; i = inactive; u = inconclusive; x = no result shown. Rows were chosen to be rich in hits. Some 1.7% of all compounds tested hit in one or more screens of this group.

SMILES	CCHF vOTU inh	ugtP null kill	PfHsp40 yeast	Mtb hypoxia inh	RN4220 kill	BH1578 lux ind
CCOc1ccc(NC(=O)CC(C)=NNC(=O)Cc2cccs2)cc1	x	8	x	4	3	x
Cc1ccc(C(=O)NCCNC(=O)c2ccco2)cc1C	-4	13	-1	6	4	0
c1ccc(-c2nnc(-c3ccccn3)nc2NC2CCCCC2)cc1	18	89	46*	x	97*	i
COc1ccccc1NC(=O)COc1ccc(C=Nn2cnnc2)cc1OC	x	7	x	12	6	x
O=C(C=Cc1cccc(O)c1)c1ccccc1O	2	-8	383*	-8	0	3
CC(C)CN1CCC(=O)N(C(CO)Cc2ccccc2)CC1 (stereo not given)	x	-1	x	8	6	x
O=C(CSc1ccccn1)N1CCc2ccccc21	5	18	72*	5	5	-1
C=CCN1C(=O)C(CC(=O)Nc2ccccc2)SC1=Nc1nccs1 (stereo not given)	x	-2	x	2	1	x
Nc1nc(=O)n(C2OC(CO)C(O)C2O)cc1F (stereo not given)	1	x	x	x	x	x
Cc1[nH]n(-c2ccccc2)c(=O)c1C(C[N+](=O)[O-])c1ccccc1Cl (stereo not given)	0	-6	-1	x	3	0
C[C@H](O)[C@H]1CC[C@H]2[C@@H]3CCC4=CC(=O)CC[C@]4(C)[C@H]3CC[C@]12C	-1	x	158*	x	x	i
C=C1c2cccc(O)c2C(O)=C2C(=O)[C@]3(O)C(O)=C(C(N)=O)C(=O)[C@@H](N(C)C)[C@@H]3[C@@H](O)[C@H]12	17	99*	10	x	100*	-1
CC(CCc1ccco1)=NNC(=O)CCC(=O)Nc1cccc(Cl)c1	x	0	x	x	5	x
CC1CC(C)CC(C)C(O)C(C#N)=CC=CCC(C2CCCC2C(=O)O)OC(=O)CC(O)C(C)C1 (stereo not given)	9	x	401*	x	x	6
COc1ccc(N/C=C2/Sc3ccccc3NC2=O)cc1	-6	-3	2	15	5	0
CCN1C(=O)C2C(c3ccc(-c4ccc(F)cc4)cc3)N3CCCC[C@@]3(C(=O)OC)C2C1=O (stereo not given in full)	x	9	x	11	-5	x
O=C(NN=Cc1ccco1)c1ccc(OCc2ccccc2)cc1	x	9	x	-2	2	x
O=[N+]([O-])c1ccc(S(=O)Cc2ccccc2)c([N+](=O)[O-])c1 (stereo not given)	-2	x	253*	x	x	i
Cc1ccc2cc(COC(=O)c3ccco3)c(=O)[nH]c2c1	-6	-7	0	-1	5	17*
Cc1cccc2sc(NNC(=O)c3ccc(S(=O)(=O)N4CCCC(C)C4)cc3)nc12 (stereo not given)	8	-11	356*	0	8	i
CCCCn1c(NC(=O)c2ccccc2)nc2ccccc21	21	3	97*	2	31	i
CCOc1ccc(-c2ccc(/C=C3/C(=N)N4C(C)=CSC4=NC3=O)o2)c([N+](=O)[O-])c1	-8	100*	-2	5	11	2
C=CCn1c(COc2ccccc2)nnc1SCC(=O)NN=Cc1ccc(C)cc1	x	-7	x	x	1	x
COc1ccccc1C=NNc1nc(C)cc(C)n1	x	7	x	13	6	x
Fc1ccc(NC(=S)NN=Cc2ccccc2Cl)cc1	-6	86*	-1	-6	-4	-1
SMILES	CCHF vOTU inh	ugtP null kill	PfHsp40 yeast	Mtb hypoxia inh	RN4220 kill	BH1578 lux ind
COCc1cc(N2CCN(C(=O)OC(C)(C)C)C[C@@H]2C)ccc1N1C[C@@H](C)O[C@@H](C)C1	27	x	x	x	x	x
O=Cc1ccc(O)c2ncccc12	x	15	628*	10	20	1
CC(=O)OCC1=C(C(=O)O)N2C(=O)C(NC(=O)C(C)Cn3cc(Cl)cn3)C2SC1 (stereo not given)	-4	100*	-1	17	100*	i
O=C(NN=C/C=C/c1ccccc1)c1cccs1	x	-3	x	8	2	x
O=C(Oc1ccc(C(=S)N2CCOCC2)cc1)c1ccc([N+](=O)[O-])cc1[N+](=O)[O-]	-17	7	3	4	2	i
CCN(CC)CCCNc1nc2ccccc2c2nc(-c3ccncc3)nn12	-2	-7	0	50*	1	i
O=[N+]([O-])c1cccnc1S(=O)(=O)c1ccccc1	15	x	104*	x	x	0
CCOC(=O)N1CCN(S(=O)(=O)c2ccc(C(=O)NNc3nc4ccc(Cl)cc4s3)cc2)CC1	x	-8	274*	-1	-6	-2
Cc1cccc(C=NNC(=O)c2cc(Br)ccc2OCc2ccccc2)n1	x	-7	x	-12	11	x
CCCn1c(=O)c(C(=O)OCC)c(O)c2cc(Br)ccc21	-7	5	1	17	8	0
COC(=O)c1c(NC(=O)C(C)(C)C)csc1C	-4	2	38*	16	2	0
Cc1cc(C)c(OCC(=O)Nc2cccc(NC(=O)c3ccco3)c2)c(Br)c1	-6	-6	122*	24	32	-12
Cc1ccc(C(=O)Nc2ccc(Br)c(C(F)(F)F)c2)cc1	13	91*	0	25	61	4
NC(=NOC(=O)c1ccc(Cl)c([N+](=O)[O-])c1)c1ccccn1	x	19	x	0	9	x
CC(=O)CC1(O)C(=O)N(Cc2ccccc2)c2ccccc21 (stereo not given)	-2	-7	-1	5	3	i
CC=C(C)C(=O)Nc1cccc(C2=NOC3(C2)CC(C(N)=O)N(C(=O)C(C)=CC)C3)c1 (stereo not given)	x	0	x	10	7	x
O=C(NNC1=C(C(=O)C(F)(F)F)CCC1)c1ccccc1O	-2	101*	u	-8	100*	0
CCOC(=O)N1CCN(S(=O)(=O)c2ccc(C(=O)N(CCN(C)C)c3nc4ccc(Cl)cc4s3)cc2)CC1	-2	15	0	10	3	-1
O=c1c([N+](=O)[O-])c(NCCN2CCCCCC2)c2ccccc2n1-c1ccccc1	5	-1	0	-4	1	0
CCC(=O)C1=C(O)C(c2cccc(Oc3ccccc3)c2)CCC1=O (stereo not given)	4	2	211*	-3	15	i
CC(c1ccccc1)N1C(=O)c2ccc(C(=O)Nc3ccc(Br)cc3C(=O)O)cc2C1=O (stereo not given)	0	92*	1	11	100*	i
CC(CC(=O)Nc1ccc(Cl)c(Cl)c1)=NNC(=O)Cc1ccccc1	x	-10	x	14	7	x
CCCCN(CCCC)S(=O)(=O)c1ccc(C(=O)Nc2nnc(CSC)o2)cc1	5	99*	7	x	112*	i
Cc1ccc(-n2c(C)cc(=O)cc2C)cc1[N+](=O)[O-]	-3	20	1	3	7	25*
COc1cc(-c2nc3ccccc3nc2-c2ccc(O)c(OC)c2)ccc1O	23	18	0	-12	0	4
CC1CCc2c(sc(NC(=O)CSc3ncn[nH]3)c2C#N)C1 (stereo not given)	6	4	1	10	0	i
Cc1ccc(C=Nc2ccccc2C(N)=O)o1	11	4	0	9	6	0
O=C(NC(Cc1ccc(O)cc1)C(=O)O)c1cccnc1 (stereo not given)	x	-1	x	10	3	x
CN1CCN(c2ccc(C(CC(N)=O)NC(=O)c3ccccc3)cc2[N+](=O)[O-])CC1 (stereo not given)	-14	-2	37*	2	0	3
